Screen size: about 360,000 compounds; about 610 (0.17%) were called active. Inconclusive results (about 2%) are left out. No stated cut-off is given here; in the data, active means inhibition above about 30%; inconclusive means no clear call, values can overlap the other calls; inactive means below that. The entries come from a sample that favours actives as a whole.

For orientation: inhibition means the drop in the measured response relative to a control, in per cent.

The test system of this assay is Botulinum neurotoxin type A light chain protease (Clostridium botulinum A str. ATCC 3502). In words: blockers of BoNT/A LC substrate cleavage – biochemical, flow cytometry, MLPCN library, primary screen (AID 588499). Further: plate controls were buffer without enzyme for full effect and enzyme alone for no effect. As to conditions: multiplex microsphere protease substrate cleavage, at 10 µM, active compounds read high.
As to `COc1cc(/C=C2/SC(=S)N(Cc3ccccc3)C2=O)cc(OC)c1O`, the inhibition is 39.9% (active).
Consider `Cc1cccc(-n2c(SCC(N)=O)nc3c(c2=O)C2(CCCCC2)Cc2ccccc2-3)c1`, for which the inhibition was -0.1% (inactive).
On to `Cc1[nH]c2ccccc2c1/C=N/NC(=O)CNC(=O)c1ccc2c(c1)OCO2`, for which the inhibition was 0.6% (inactive).
`CC(NCc1nc2ccccc2n1C)C12CC3CC(CC(C3)C1)C2` (stereo not drawn): the inhibition is 0% (inactive).
Turning to `CC(C)c1nc(CNC(=O)CC2C(=O)NCCN2Cc2cccc(F)c2F)cs1` (stereo not drawn), the inhibition was 0% (inactive).
On to `Cc1cccc(NC(=S)NCc2ccc3[nH]c4c(c3c2)CCCC4)c1`, for which the inhibition is 0.2% (inactive).
For the compound `C[C@@H]1CN([C@@H](C)CO)C(=O)CCCn2nncc2CO[C@@H]1CN(C)S(=O)(=O)c1ccc(-c2ccccc2)cc1`, the inhibition is -0.4% (inactive).
As to `CN(C(=O)CCn1c(=S)oc2ccccc21)C1CCCCC1`, the inhibition was 0.7% (inactive).
Take `CSCC[C@H](NC(=O)NCCc1ccc(F)cc1)C(=O)O`: the inhibition was 0% (inactive).
To `CCN(C(=O)Cc1c(C(=O)O)n(CC)c2ccccc12)c1ccccc1C` belongs -3.2% (inactive); to `COc1ccc(C(=O)NC(=S)N2CCNC(=O)C2CC(=O)OC(C)C)cc1` (stereo not drawn), -0.1% (inactive); to `COC(=O)[C@]12CCCCC=C1N(Cc1ccco1)C(=O)[C@H](CC(=O)NCC1CCCCC1)C2`, -1.1% (inactive).
As for `Cc1onc(-c2ccccc2Cl)c1C(=O)N(Cc1ccc(N(C)C)cc1)C(C)C`, the inhibition was -3.2% (inactive).
With `CCC(Cc1ccccc1)NC(=O)C1CCCCC1` (stereo not drawn), the inhibition is 0.2% (inactive).
To `O=C(CC(NC(=O)c1ccccc1)c1ccccc1)Nc1ccc(F)c(F)c1` (stereo not drawn) belongs -0.5% (inactive); to `Cn1nc(N)c2ncc(C(Cl)(Cl)Cl)nc21`, 0% (inactive).
Regarding `COc1ccc(C(c2nnnn2Cc2cccs2)N2CCN(c3ccccc3)CC2)cc1OC` (stereo not drawn), the inhibition is -0.3% (inactive).
On to `CCN(CC)C(=O)Oc1ccc(Br)cc1C(=O)Nc1ccc(F)c(Cl)c1`, for which the inhibition was -0.8% (inactive).
Turning to `CN1CC(c2ccccc2)C2(COc3ccccc3C2=O)C12C(=O)Nc1ccccc12` (stereo not drawn), the inhibition was -0.4% (inactive).
With `Cc1ccc(S(=O)(=O)N2CC[C@H]3[C@@H](C2)C(=O)C[C@@H](c2ccccc2)N3S(=O)(=O)c2ccc(C)cc2)cc1`, the inhibition was -0.4% (inactive).
Turning to `COc1ccc(S(=O)(=O)N(CCCN2CCCC2=O)Cc2cc3c(C)ccc(C)c3[nH]c2=O)cc1`, the inhibition is 0.4% (inactive).
To `Cc1ccc(CNC(=O)C(=O)c2cn(CC(=O)N3CCCC3)c3ccccc23)cc1` belongs 0% (inactive).
On to `Cc1cc(C(C)(C)C)oc1C(=O)N(CC(=O)NC1CCCC1)Cc1ccc(Cl)cc1`, for which the inhibition is -0.3% (inactive).
To `CN1C=CC=C/C1=C1\SC(=S)N(Cc2ccccc2)C1=O` belongs -1.8% (inactive); to `Cc1cc(-c2nnc(CCC(=O)NC(c3ccccc3)c3ccccc3)o2)no1`, 0.3% (inactive); to `CC(C(=O)NC1CCS(=O)(=O)C1)N1C(=O)/C(=C/c2ccc(Cl)cc2)SC1=S` (stereo not drawn), 2.3% (inactive).
On to `Cc1nn(-c2ccc(F)cc2)c(Cl)c1/C=C(/CCC(=O)O)c1nc2ccccc2s1`, for which the inhibition was -0.5% (inactive).
On to `O=S1(=O)CC(N2CCSCC2)CN1Cc1cn(Cc2cccc(Cl)c2)nn1` (stereo not drawn), for which the inhibition was 0.5% (inactive).
Regarding `Cc1cc([N+](=O)[O-])nn1Cc1ccc(F)cc1`, the inhibition is -0.3% (inactive).
For `CCCCNC(=O)C[C@@H]1C[C@@]2(C(=O)OCC)CCC=C2N(Cc2ccco2)C1=O`, the inhibition was 0.2% (inactive).
In the case of `Cc1ccc(CCn2c3c(c4ccccc42)CN(C)CC3)cn1`, the inhibition was 1.5% (inactive).
Turning to `Cc1ccc(NC(=O)COc2ccc(-n3ccnc3)cc2)cc1Cl`, the inhibition was -0.5% (inactive).
`COc1cccc(C=CC(=O)C=CC=Cc2ccccc2)c1`: the inhibition is 0.9% (inactive).
To `CSCC[C@H](NC(=O)NCc1cccs1)C(=O)O` belongs -0.9% (inactive).
In the case of `O=C(Cn1cnc2c(OCc3ccccc3)ncnc21)NCc1nc2ccccc2[nH]1`, the inhibition was -0.1% (inactive).
Take `CC1(C)c2[nH]c3ccccc3c2C[C@H]2C(=O)N(N)CC(=O)N21`: the inhibition is -1.4% (inactive).
In the case of `NC(=O)c1ccc(N2CCCC2)nc1` it was 0.8% (inactive).
To `COc1cc(-c2nnc(Cn3cc(C(F)(F)F)ccc3=O)o2)cc(OC)c1OC` belongs 0.9% (inactive); to `COC(=O)c1ccc(CNC(=O)c2ccc(S(=O)(=O)N3CCCCCC3)cc2)cc1`, 0.1% (inactive); to `Cc1cc(Br)ccc1NC(=O)CCCOc1cc(=O)n(C)c2ccccc12`, 0% (inactive).
Regarding `CCOCCCNC(=O)c1cn(CC(C)C)c(=O)c2c1c1ccccc1n2C`, the inhibition was 2.4% (inactive).
As to `Fc1cccc(Cc2c(-c3cccc(Cl)c3)nc3ccc(Br)cn23)c1`, the inhibition was 9.7% (inactive).
Take `O=C(COC(=O)CC1CC2CCC1C2)NC(=O)NC1CCCC1` (stereo not drawn): the inhibition was 0.7% (inactive).
Take `COCCNC(=S)N/N=C/c1c(C)[nH]c2ccccc12`: the inhibition was 42.9% (active).
In the case of `CC(C)C[C@@H](COCc1ccc(Cl)cc1)N1CCN(C(=O)c2ccc(Cl)cc2Cl)CCC1=O` it was -0.6% (inactive); in that of `NS(=O)(=O)c1ccc(-c2ccc(/C=C3\SC(=O)NC3=O)o2)cc1`, 0.3% (inactive).
`CCOC(=O)C1=C(C)NC2=C(C(=O)CC(C)(C)C2)C1c1ccsc1` (stereo not drawn): the inhibition was 1.6% (inactive).
Consider `O=[N+]([O-])c1ccc(NS(=O)(=O)c2ccccc2)c(Cl)c1`, for which the inhibition is -0.4% (inactive).
As for `CCn1c(O)c(N=NC2=NC(=O)CS2)c2cc(C)ccc21`, the inhibition was -0.3% (inactive).
With `CCc1nnc(NC(=O)CSc2nc3ccccc3c(=O)n2CCCOC)s1`, the inhibition was 0.5% (inactive).
On to `Cc1c(Cl)cccc1NC(=S)NCc1ccc2c(c1)OCO2`, for which the inhibition is -1.1% (inactive).
On to `Cc1cc2ccccc2n1CCNC(=O)COc1ccc2ccccc2c1`, for which the inhibition was 61.4% (active).
To `N#Cc1ccc(N2Cc3ccccc3/C2=N/C(=O)Nc2ccc(Cl)cc2)cc1` belongs -0.1% (inactive).
In the case of `C[C@H](CO)N1C[C@H](C)[C@@H](CN(C)C(=O)C2CCCCC2)OCc2cnnn2CCCC1=O` it was -0.2% (inactive); in that of `CC(=NNC(=S)N1CCCCCC1)c1ccccn1`, 32.5% (active); in that of `CC1CCCCC1NC(=O)NC(=O)COC(=O)C1=NN(c2ccccc2)C(=O)CC1` (stereo not drawn), -0.8% (inactive).
As to `O=C(C[n+]1cc(Br)cc2ccccc21)c1ccc(F)cc1`, the inhibition is 120% (active).
For the compound `COc1ccc(C(=O)Nc2nc(-c3ccc(OC)cc3)c(-c3ccc([N+](=O)[O-])cc3)s2)cc1`, the inhibition was 40.2% (active).
Regarding `O=C(c1c(Cl)nc2sccn12)N1CCCc2ccccc21`, the inhibition was 0% (inactive).
On to `COc1ccc(C(NC(=O)C2CCN(CCCc3ccccc3)CC2)c2cccs2)cc1` (stereo not drawn), for which the inhibition was -0.5% (inactive).
For the compound `Oc1cccc(CCc2ccccn2)c1`, the inhibition is -0.4% (inactive).
With `Cc1nc(-c2ccc(F)cc2)c(CC(=O)Nc2cccc(S(=O)(=O)N3CCOCC3)c2)s1`, the inhibition is 1.2% (inactive).
As to `O=C(NCc1ccc(Cl)cc1)C(=O)NCC1CCCN1S(=O)(=O)c1cccs1` (stereo not drawn), the inhibition was -1.5% (inactive).
For the compound `Cc1ccc(C)c2[nH]c(=O)c(CCNC(=O)c3cccs3)cc12`, the inhibition is -0.5% (inactive).
Take `COc1ccc(-c2cc3c(c4c2ccn4C)C2CCC3C2)cn1` (stereo not drawn): the inhibition was 52.1% (active).
In the case of `O=c1c(-c2ccccc2Cl)c[nH]n1-c1ccccc1` it was 1.7% (inactive).
`COc1ccc(NC(=O)c2cn(CCC#N)nc2-c2ccc([N+](=O)[O-])cc2)cc1`: the inhibition is -1.1% (inactive).
With `COc1ccc(/C(=N\O)c2nccc3cc(OC)c(OC)cc23)cc1OC`, the inhibition is -0.2% (inactive).
To `COc1ccc(C(=O)NC(Cc2ccc(OC(=O)c3ccc(OC)cc3)cc2)C(=O)O)cc1` (stereo not drawn) belongs 0.4% (inactive); to `O=C(c1cccc(-n2cccc2)c1)N1CCN(S(=O)(=O)c2ccc(F)cc2)CC1`, -0.8% (inactive).
For `CN(CC(=O)Nc1c(Cl)cccc1Cl)C(=O)c1ccncc1`, the inhibition is -3.2% (inactive).
On to `Cc1noc(C)c1NC(=O)Nc1cccc2c1O[C@H](CN(C)S(=O)(=O)c1c(C)noc1C)[C@@H](C)CN([C@H](C)CO)C2=O`, for which the inhibition was -0.8% (inactive).
As for `CCCCN(C(=O)COc1ccc(NC(C)=O)cc1)C1CCS(=O)(=O)C1` (stereo not drawn), the inhibition was 1.1% (inactive).
To `CC1=CCC2C(=O)N(c3cccc(C(=O)NC(C)c4ccccc4)c3)C(=O)C2C1` (stereo not drawn) belongs -3.1% (inactive).
With `O=C(NCc1ccco1)C(=O)c1cn(CC(=O)N2CCCCCC2)c2ccccc12`, the inhibition was 10.2% (inactive).
To `CC(=O)Nc1ccc(NC(=O)C(C)n2c3ccccc3c3nc(=O)cc(C)n32)cc1` (stereo not drawn) belongs -0.3% (inactive).
Take `COc1ccc(C2OC(CCc3ccccc3)Cc3[nH]c(=S)[nH]c(=O)c32)cc1` (stereo not drawn): the inhibition is 0.5% (inactive).
To `Cc1cccc2cc3c(N)c(C(=O)N4CCCc5ccccc54)sc3nc12` belongs 54.5% (active).
In the case of `O=C(OCC(=O)c1c[nH]c2ccccc12)c1cccc(O)c1` it was 0.8% (inactive); in that of `CCOC(=O)c1ccn(-c2nc(-c3ccco3)cc(C(F)(F)F)n2)n1`, 0.1% (inactive); in that of `CCOC(=O)C1CCN(C(=O)Cc2c(C(=O)O)[nH]c3ccccc23)CC1`, -4.4% (inactive).
`CC(C)CN(C(=O)CN1CCN(S(=O)(=O)c2ccccc2)CC1)c1c(N)n(CC(C)C)c(=O)[nH]c1=O`: the inhibition is -2.5% (inactive).
In the case of `Cc1cc(C(=O)COc2ccccc2[N+](=O)[O-])c(C)n1-c1cccc(S(=O)(=O)N2CCOCC2)c1`, the inhibition was -2% (inactive).
On to `O=C(NCc1ccccc1)C1c2ccccc2OCC(=O)N1C1CC1` (stereo not drawn), for which the inhibition was 0% (inactive).
For the compound `CCCc1ccc(C(O)c2ncc(-c3cccc(OC)c3)[nH]2)cc1` (stereo not drawn), the inhibition was 0.3% (inactive).
As to `Nc1nonc1-n1nnc(C(=O)N/N=C/c2cc(Br)ccc2O)c1CSC1=NCCS1`, the inhibition is 0.6% (inactive).
As for `Cc1ccccc1S(=O)(=O)NC(=O)C1(C)CCN1C(=O)C1(c2ccc(Cl)cc2)CC1` (stereo not drawn), the inhibition is -0.5% (inactive).
With `COc1ccc(NC(=O)COc2ccc(C(=O)c3ccc(F)cc3)cc2)cc1S(N)(=O)=O`, the inhibition was -1% (inactive).

Source of the values: PubChem BioAssay AID588499 (NMMLSC, 2011).
